Reference: PubChem BioAssay (NCI)
Compounds without any hit were thinned out: in the full panel of roughly 79,000, 15% have a hit. The source made the active and inactive calls. No stated cut-off is given here; in the data, active means growth inhibition above about 70%; inactive means the rest.

How the values were obtained:
[1] = NCI Yeast Anticancer Drug Screen. Data for the rad50 strain (AID 155);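 further: 0% = growth of vehicle-only cultures of the same strain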; conditions: S. cerevisiae rad50 strain growth inhibition; at 50.0 µM; hits give high values
In short: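 Yeast carrying a defined DNA repair defect were exposed to test compounds, and growth was compared with vehicle-treated controls to give percent inhibition.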

[2] = NCI Yeast Anticancer Drug Screen. Data for the mec2-1 strain (AID 157); conditions: S. cerevisiae mec2-1 strain, at 50.0 µM, hits give high values
In short: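 Test agents were screened against the mec2-1 yeast strain, with defined DNA repair or cell cycle alteration. Growth was scored as inhibition against vehicle-only controls.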

[3] = NCI Yeast Anticancer Drug Screen. Data for the sgs1 mgt1 strain (AID 161);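 further: 0% = growth of cultures given vehicle only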; conditions: S. cerevisiae sgs1 mgt1 strain, at 50.0 µM, hits give high values
In short: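 Read-out: growth inhibition vs vehicle controls. Cells: mutant yeast strain deficient in DNA damage repair.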

[4] = NCI Yeast Anticancer Drug Screen. Data for the cln2 rad14 strain (AID 165);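 further: 0% = growth equal to vehicle treated cultures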; conditions: S. cerevisiae cln2 rad14 strain, at 50.0 µM, hits give high values
In short: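 Growth of compound-exposed yeast (cln2 rad14 genotype) measured and expressed as inhibition relative to vehicle.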

[5] = NCI Yeast Anticancer Drug Screen. Data for the bub3 strain (AID 167); conditions: S. cerevisiae bub3 mutant strain, at 50.0 µM, hits give high values
In short: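 Compounds were applied to a genetically altered yeast strain carrying a cell-cycle control defect. Growth inhibition was scored against vehicle-treated controls.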

[6] = NCI Yeast Anticancer Drug Screen. Data for the mlh1 rad18 strain (AID 175); conditions: S. cerevisiae mlh1 rad18 strain growth inhibition; at 50.0 µM; hits give high values
In short: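 In this whole-cell yeast screen, a strain with altered DNA damage repair is challenged with compound, and its growth is measured against matched vehicle-treated controls.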

Measured: growth inhibition

Oc1ccc2cc(O)ccc2c1
inactive: [1] -5.45% | [2] -25.6% | [3] -1.7% | [4] -7.8% | [5] -20.4% | [6] -5.85%

Cc1cc(C)c(N)cc1C
inactive: [1] 3.9% | [2] 13% | [3] -20.4% | [4] -43.5% | [5] -2.2% | [6] -2.5%

CC(C)([NH-])C[NH-].[Cl][Pt+2][Cl]
inactive: [1] -17.1% | [2] -18.8% | [3] -24.5% | [4] -23.4% | [5] -3.8% | [6] 5.1%

Nc1nc2ccccc2[nH]1
inactive: [1] 2.2% | [2] -0.3% | [3] -17.7% | [4] 0.8% | [5] -11.8% | [6] 6.95%

CC(C)(C)CNC(=S)Nc1ccccc1
inactive: [1] 3.45% | [2] 2.6% | [3] 3.4% | [4] 3.55% | [5] -2.05% | [6] 10%

O=C(CC1C(=O)Nc2ccccc2S1(=O)=O)Nc1cc(Cl)ccc1Cl (stereo unspecified)
inactive: [1] 0.15% | [2] -30.8% | [3] 7.25% | [4] 15.1% | [5] 4.5% | [6] -12.3%

COC(=O)C12c3ccccc3C3C(c4ccccc41)C32 (stereo unspecified)
inactive: [1] 11.9% | [2] 13.5% | [3] 22.8% | [4] 17.6% | [5] 2.2% | [6] 20.6%

O=C1C(=O)N(C23CC4CC(CC(C4)C2)C3)C(=S)N1c1ccccc1
inactive: [1] -9.7% | [2] -20.6% | [3] -44.2% | [4] -26% | [5] -24.7% | [6] -27.2%

CC(C)(C)c1ccc(OCCCCl)c(CCl)c1
inactive: [1] 23.4% | [2] 2.75% | [3] 10.1% | [4] 7.65% | [5] 52% | [6] 12.6%

CNC1C(CO)OC(OC)C1O (stereo unspecified)
inactive: [1] 10.8% | [2] 12% | [3] 7.1% | [4] 8% | [5] 1.2% | [6] -2.85%

Cc1cc2nc(N)n[n+]([O-])c2cc1C
inactive: [1] 8.4% | [2] 7.35% | [3] 2% | [4] -6.25% | [5] 1% | [6] -24.9%

Cc1cccc(NC(=O)C(Cl)Cl)n1
inactive: [1] -2.3% | [2] -20.8% | [3] -24.4% | [4] -43.8% | [5] -1.95% | [6] -18.1%

CCOC(=O)CC1CN(C(=O)c2ccccc2)CCC12OCCO2 (stereo unspecified)
inactive: [1] -3.4% | [2] -4.3% | [3] -4% | [4] -5.05% | [5] -2.35% | [6] -5.3%

COc1ccc(C(C#N)N2CCCCC2)cc1 (stereo unspecified)
inactive: [1] 21.6% | [2] -6.25% | [3] -13.5% | [4] 22.1% | [5] 7.05% | [6] 0.4%

CCOC(=O)C1=NC(c2ccccc2)(c2ccccc2)OC1=C(Cl)Cl
inactive: [1] 0.8% | [2] -16.4% | [3] -0.2% | [4] 19.8% | [5] -11.4% | [6] -10.5%

CC(=O)Nc1ccc2c(c1)Cc1cccc(O)c1-2
inactive: [1] 0.65% | [2] -7.15% | [3] 15.9% | [4] -29.9% | [5] 1.75% | [6] 10.1%

O=C(O)Cn1c(=O)ccc2ccccc21
inactive: [1] 4.4% | [2] -3.25% | [3] -8.55% | [4] -37.7% | [5] -7.7% | [6] 4.9%

Cc1ccc(S(=O)(=O)Nc2ccc(O)cc2)cc1
inactive: [1] -11.2% | [2] -15.2% | [3] -15.2% | [4] -27% | [5] -7.6% | [6] -5.4%

Cc1ccc(/C=C/C(=O)c2c([O-])on[n+]2-c2ccccc2)cc1
inactive: [1] 2.6% | [2] -7.85% | [3] 21.9% | [4] 14.9% | [5] 5% | [6] -4.8%

BrCCC1CCCCCC1
inactive: [1] 8.75% | [2] -5.4% | [3] 5.85% | [4] 6.05% | [5] -4.25% | [6] 1.3%

Cc1cccnc1N
inactive: [1] -9.4% | [2] -31.6% | [3] 5.3% | [4] -11.6% | [5] -1.15% | [6] 14.7%

COc1ccccc1NC(=O)C(=O)C(c1cnc2ccc([N+](=O)[O-])cc2n1)[N+](=O)[O-] (stereo unspecified)
inactive: [1] 16.2% | [2] -3.4% | [3] 6.3% | [4] 18.5% | [5] 7.6% | [6] -0.2%

COc1ccc(OC)c(C(N)=O)c1
inactive: [1] -0.1% | [2] 13.8% | [3] -1.25% | [4] 0.95% | [5] 0.85% | [6] -2.5%

CCCCCCCCCC(=O)OCC1OC(n2cc(F)c(=O)[nH]c2=O)C(N)C(OC(=O)CCCCCCCCC)C1O (stereo unspecified)
inactive: [1] 42.8% | [2] 5.6% | [3] 17.1% | [4] 57.6% | [5] 8.85% | [6] 8.15%

COCc1ccnn1-c1ccccc1C
inactive: [1] -5.85% | [2] 13.5% | [3] 9.3% | [4] -8.45% | [5] 5.2% | [6] -6.05%

O=C1c2ccccc2C(=O)N1/N=[N+](\[O-])N1Cc2ccccc2C1
inactive: [1] 18.4% | [2] 27.9% | [3] 24.1% | [4] -18.2% | [5] 7.65% | [6] 28.2%

Oc1ccccc1C=Nc1cccnc1
inactive: [1] 6.75% | [2] -19.5% | [3] -2.45% | [4] -7.2% | [5] -0.6% | [6] 8.7%

CNC(=O)OCc1c(COC(=O)NC)c2n(c1C)CS(=O)(=O)C2
inactive: [1] -6.15% | [2] -16% | [3] -10.4% | [4] 6.5% | [5] 12.1% | [6] 15.5%

CC(C)(C)NC(=O)NCc1ccccc1Cl
inactive: [1] 2.9% | [2] -8.1% | [3] -2.7% | [4] -52.5% | [5] -0.75% | [6] -8.35%

COc1c(NC(=O)c2ccc(Cl)c(Cl)c2)cccc1[N+](=O)[O-]
inactive: [1] 7.6% | [2] -9.1% | [3] 3.35% | [4] -2.85% | [5] 1.3% | [6] -1.3%

Fc1ccc(-c2ccc(F)cc2)cc1
inactive: [1] -18.6% | [2] -15.4% | [3] -12.1% | [4] -44.9% | [5] -6.8% | [6] -23.1%

CCOC(=O)CCC(NC(=O)c1ccc(Nc2cnc3cc(C(F)(F)F)ccc3n2)cc1)C(=O)OCC (stereo unspecified)
inactive: [1] 0.1% | [2] -12.8% | [3] -5.85% | [4] 19.9% | [5] 3.4% | [6] -4.65%

C1CCC2(CCC34CCCCC3CCCC4)CCCCC2C1 (stereo unspecified)
active: [1] 99.5% | [2] 99.7% | [3] 99.5% | [4] 99.3% | [5] 99.5% | [6] 98.2%

Cc1ccc(OC(=O)Nc2ccc(C(=O)O)c(O)c2)cc1
inactive: [1] -10.9% | [2] 8.3% | [3] 9.2% | [4] -6.75% | [5] -4.7% | [6] -5.2%

COc1c(C)c(=O)n2c3ccccc3n(C)c2c1C#N
inactive: [1] 19.5% | [2] 10.3% | [3] -18.4% | [4] 8.55% | [5] 0.85% | [6] 14.8%

COc1cccc(C2c3cc4c(cc3OC(N3CCOCC3)C2C)OCO4)c1OC (stereo unspecified)
inactive: [1] -25.4% | [2] -10.1% | [3] -7.85% | [4] 2.55% | [5] -2.05% | [6] -6.1%

Cc1cccc(C)c1NC(=O)C1=NC(=S)NC(c2ccccc2)C1c1nc2ccccc2s1 (stereo unspecified)
inactive: [1] -5.7% | [2] -19% | [3] -15.4% | [4] 10.2% | [5] -0.85% | [6] -1.1%

N/C(=N\O)C(=O)c1ccccc1
inactive: [1] 9.8% | [2] -12.8% | [3] -5.8% | [4] -5.3% | [5] 2.35% | [6] 3.95%

COC(=O)C(C(=O)c1ccccc1)c1ccccc1 (stereo unspecified)
inactive: [1] 30.6% | [2] 16.9% | [3] 9.5% | [4] 6.35% | [5] 8.4% | [6] 38.7%

Cc1ccccc1I
inactive: [1] -15.2% | [2] -32.3% | [3] -3.2% | [4] 9% | [5] 0.5% | [6] 9.2%

CC(=O)OCC(=O)O[C@@H]1[C@H]2[C@@H](OC(=O)c3ccccc3)[C@@H](C)C[C@]2(O)[C@H](OC(C)=O)[C@@]2(C)C(OC(C)=O)[C@]1(OC(C)=O)C[C@H]1C(=O)C(C)(C)C[C@@H]12 (stereo partly specified)
inactive: [1] -39.6% | [2] -33% | [3] -36.5% | [4] -28.9% | [5] -41.5% | [6] -61%
